Test results taken from PubChem BioAssay AID1851 (National Center for Advancing Translational Sciences (NCATS), 2009).
Several values for one entry are separate records, joined by “and”; a condition that tells them apart may be missing. Equal values may be shown once. About 5,800 (36%) of roughly 16,000 compounds were called active. Another 23% or so got no clear call; they are omitted. The call rests on the fitted dose curve; in most records, active means well fitted curve in the direction sought with a large enough effect; inconclusive means small, poorly fitted or top-dose-only effect, or effect the other way; inactive means no such curve, though single readings can be large or run the other way. This is one part of the list.

Target: Cytochrome P450 2C19 (Homo sapiens) (UniProt P33261)
Sequence (P33261 whole entry, looked up): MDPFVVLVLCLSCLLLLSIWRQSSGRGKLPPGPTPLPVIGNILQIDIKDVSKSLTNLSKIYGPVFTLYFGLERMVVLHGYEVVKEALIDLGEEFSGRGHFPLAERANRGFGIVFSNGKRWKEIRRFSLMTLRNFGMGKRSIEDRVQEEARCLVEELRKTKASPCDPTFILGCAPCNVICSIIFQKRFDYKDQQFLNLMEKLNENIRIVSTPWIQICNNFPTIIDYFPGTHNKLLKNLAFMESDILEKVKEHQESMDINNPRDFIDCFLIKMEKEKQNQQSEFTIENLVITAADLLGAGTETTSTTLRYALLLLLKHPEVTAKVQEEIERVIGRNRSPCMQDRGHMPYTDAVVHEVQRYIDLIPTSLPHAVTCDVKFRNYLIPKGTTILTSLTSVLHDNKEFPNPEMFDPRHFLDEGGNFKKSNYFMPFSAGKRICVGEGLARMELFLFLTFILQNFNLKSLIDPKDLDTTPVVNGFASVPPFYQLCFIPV
Assay: Cytochrome panel assay with activity outcomes
Details: recombinant CYP, pro-luciferin dealkylation, luminescence, p450-cyp2c19; series mostly up to 57.1 µM; activity, negative = inhibition: at the top concentration
On the % scale 0 is the no-effect control and ±100 the full control effect.

Which AC50 does the source give for `Cc1ccc(S(=O)(=O)NCC(=O)N(CC(=O)NCc2ccco2)Cc2cccs2)cc1` here?
Its AC50 is 14.1 µM (active).

For `COc1ccc2[nH]cc(CCNc3ncnc4ccc(-c5ccccc5CN(C)C)cc34)c2c1`, which “activity, negative = inhibition” value is on record?
Its value is -27% (inactive).

How did the AC50 turn out when `CC(C)c1ccc2nc3sc(C(=O)N4CCc5ccccc5C4)c(N)c3cc2c1` was run?
The AC50 was 3.55 µM (active).

`CS(=O)(=O)N1CCC[C@@]2(CCN(c3ccccc3)C2)C1` was tested. Which AC50 did it give?
The AC50 was 3.16 µM (active).

Which AC50 does the source give for `N#C/C(=C/c1ccc(N2CCCC2)c([N+](=O)[O-])c1)c1nc2ccccc2[nH]1` here?
The AC50 was 1.26 µM (active).

How did the AC50 turn out when `Cc1cc(C=C(C#N)C#N)c(C)n1-c1ccccc1` was run?
The AC50 was 1 µM (active).

With `CCNc1ncc2nc(-c3ccc(OC)cc3)c(=O)n(CCOC)c2n1` as the compound, how does the “activity, negative = inhibition” value read?
Its value is 11.6% (inactive).

`CCn1c(=O)cc(SCC(=O)N2CCN(C(=O)c3ccco3)CC2)c2ccccc21` was tested. Which “activity, negative = inhibition” value did it give?
Its value is -35% (inactive).

With `Cc1nc2cnc(N3CCN(C)CC3)nc2n(C)c1=O` as the compound, how does the “activity, negative = inhibition” value read?
Its value is 6.26% (inactive).

With `Cc1cc(C)c(C#N)c(SCS(=O)c2ccc(C(C)(C)C)cc2)n1` (stereo unspecified) as the compound, how does the AC50 read?
Its AC50 is 3.16 µM (active).

With `Cc1cc([C@](C)(N)C(=O)O)ccc1P(=O)(O)O` as the compound, how does the “activity, negative = inhibition” value read?
Its value is 0.228% (inactive).

With `CC(C)=C1C(=O)NN(c2ccc(F)c(Cl)c2)C1=O` as the compound, how does the “activity, negative = inhibition” value read?
Its value is -21.5% (inactive).

For `CCN1C(=O)[C@H]2[C@@H]3[C@H](O)[C@H](O)CC(=O)[C@H]3CC[C@H]2C1=O`, which activity, negative = inhibition is on record?
The activity, negative = inhibition was -13.9% [at 11.4 µM] (inactive) and -20% [at 11.4 µM] (inactive).

Which AC50 does the source give for `Cc1ccc(-c2ncccc2OC(=O)C23CC4CC(CC(C4)C2)C3)cc1` here?
Its AC50 is 14.1 µM (active).

`CCO[P@]1(=O)OC[C@@H]2O[C@H](n3cnc4c(N)ncnc43)[C@H](O)[C@@H]2O1` was tested. Which activity, negative = inhibition did it give?
Its activity, negative = inhibition is 14% [at 11.4 µM] (inactive).

How did the AC50 turn out when `Brc1ccc(/C=C/C=N/Nc2nc3ccccc3s2)cc1` was run?
The AC50 was 3.55 µM (active).

How did the “activity, negative = inhibition” value turn out when `Cc1ccc(NC(=O)CC2CS(=O)(=O)CC2CC(=O)Nc2ccc(C)c(C)c2)cc1C` (stereo unspecified) was run?
The value was 0.0954% (inactive).

`O=C(CCC(=O)c1cccs1)OCC(=O)N1CCN(C(=O)c2ccco2)CC1` was tested. Which “activity, negative = inhibition” value did it give?
The value was -14.3% (inactive).

How did the “activity, negative = inhibition” value turn out when `O=C(NCC1CCC(C(=O)O)CC1)OCc1ccccc1` (stereo unspecified) was run?
The value was -23.7% (inactive).

With `Cc1ccc(SCCNC(=S)Nc2ccc(C)c(C)c2)cc1` as the compound, how does the AC50 read?
The AC50 was 3.16 µM (active).

With `CCCC[C@@H]1CN2[C@H](c3ccc(Br)cc3)[C@@H](C)CC[C@H]2C(=O)O1` as the compound, how does the activity, negative = inhibition read?
The activity, negative = inhibition was -43.3% [at 11.4 µM] (inactive).

`O=C(COc1ccccc1)Nc1cc(C(F)(F)F)ccc1N1CCCC1` was tested. Which AC50 did it give?
The AC50 was 5.01 µM (active).

With `CCCS(=O)(=O)N1CCN(CC2CC=CCC2)CC1` (stereo unspecified) as the compound, how does the AC50 read?
Its AC50 is 3.98 µM (active).

With `COc1ccccc1/C=C/C(=O)c1c2c(c(C)[nH]c1=O)CCCC2` as the compound, how does the AC50 read?
Its AC50 is 7.94 µM (active).

With `O=C(Nc1cccc2ncccc12)c1cccc(F)c1` as the compound, how does the “activity, negative = inhibition” value read?
Its value is -10.5% (inactive).

Which “activity, negative = inhibition” value does the source give for `N#C/C(=C\c1ccc(O)c(O)c1)C(=O)NCCc1ccccc1` here?
Its value is -40.2% (inactive).

How did the AC50 turn out when `CCOc1cc(CNc2ccc(OC)cc2)cc(Br)c1OCC(=O)NC(C)(C)C` was run?
The AC50 was 5.62 µM (active).

Which “activity, negative = inhibition” value does the source give for `O=C(Nc1cccc(-c2nc3ncccc3o2)c1)c1sc2cc(Cl)ccc2c1Cl` here?
Its value is 1.04% (inactive).

For `Cn1c(=O)c(-c2ccc(F)c(F)c2)nc2cncnc21`, which “activity, negative = inhibition” value is on record?
The value was -43.5% (inactive).

`CC(C)(S)[C@H](N)C(=O)O` was tested. Which activity, negative = inhibition did it give?
The activity, negative = inhibition was 4.04% [at 11.4 µM] (inactive).

With `C#CCCCO/N=C1/C[C@@H](O)[C@@H](O)[C@@H]2[C@@H]3C(=O)N(CCC(=O)OCC)C(=O)[C@H]3CC[C@@H]12` as the compound, how does the activity, negative = inhibition read?
The activity, negative = inhibition was -1.53% [at 11.4 µM] (inactive).

Which “activity, negative = inhibition” value does the source give for `O=c1c2ccccc2nc2n1CCc1c-2[nH]c2ccccc12` here?
Its value is -20.2% (inactive).

`Cc1ccccc1-n1nc2c(c1NC(=O)c1c(-c3ccccc3Cl)noc1C)CSC2` was tested. Which AC50 did it give?
Its AC50 is 11.2 µM (active).

`O=C1Nc2cc(C(=O)N3CCOCC3)ccc2SC1N1CCOCC1` (stereo unspecified) was tested. Which “activity, negative = inhibition” value did it give?
The value was 10.9% (inactive).

With `O=c1ccn(-c2cccc(C(F)(F)F)c2)nc1-c1ccn(-c2ccccc2F)n1` as the compound, how does the AC50 read?
Its AC50 is 17.8 µM (active).

Which AC50 does the source give for `O=C(CN(Cc1ccco1)C(=O)c1cccc(Cl)c1)Nc1c(Cl)cc(Cl)cc1Cl` here?
The AC50 was 10 µM (active).

With `COc1ccc(CONS(=O)(=O)c2ccc(NC(C)=O)cc2)cc1Cl` as the compound, how does the AC50 read?
Its AC50 is 2.24 µM (active).

With `COc1ccc2c(c1)c(=O)oc1c(C)c(OCC(=O)N3CCc4ccccc4C3)ccc12` as the compound, how does the AC50 read?
The AC50 was 0.398 µM (active).

How did the AC50 turn out when `O=c1sc2ccccc2n1CCCOc1ccccc1` was run?
The AC50 was 1.12 µM (active).

How did the AC50 turn out when `CCC1C(=O)N=C(SCC(=O)Nc2ccc(C(=O)OC)cc2)NC1=O` (stereo unspecified) was run?
Its AC50 is 22.4 µM (active).

With `CC(=O)NCCNc1ncnc2ccc(-c3ccccc3C)cc12` as the compound, how does the AC50 read?
Its AC50 is 20 µM (active).

For `CC(C)[C@@H](OCc1ccccc1)[C@H](C)/C=N\O[C@@H](C)c1cn([C@H](CO)Cc2ccccc2)nn1`, which activity, negative = inhibition is on record?
The activity, negative = inhibition was -16.9% [at 11.4 µM] (inactive) and -29.7% [at 11.4 µM] (inactive).

Which “activity, negative = inhibition” value does the source give for `Cc1cc(=O)n2c3ccccc3n(CC(O)CN3CCCCC3)c2c1C#N` (stereo unspecified) here?
Its value is -17.8% (inactive).

`C=C[C@@]1(C)CC(=O)[C@@]2(O)[C@@]3(C)[C@@H](O)CCC(C)(C)[C@@H]3[C@H](OC(=O)CCN(C)C)[C@H](OC(C)=O)[C@@]2(C)O1` was tested. Which AC50 did it give?
The AC50 was 0.251 µM (active).

How did the “activity, negative = inhibition” value turn out when `CN(c1ccc(C(=O)NCc2ccccn2)cc1)S(C)(=O)=O` was run?
The value was 3.47% (inactive).

Which AC50 does the source give for `CC(C)CO[C@H](c1ccc2c(c1)OCO2)[C@H](C)Br` here?
The AC50 was 0.0631 µM (active).
